Screening data deposited in PubChem BioAssay by several laboratories.
Compounds with a hit are over-represented: about 7.6% of the library has one in this group of screens.
PLAP activator = PLAP enzyme activators, biochemical, luminescence, HTS. activation fold at 20 µM. Alkaline phosphatase, placental type (Homo sapiens), P05187. purified PLAP enzyme, luminescent substrate read-out; active compounds read high. actives 1.2% (n = 96,000); in the data active = activation fold above about 2
Target sequence (P05187 whole entry, looked up): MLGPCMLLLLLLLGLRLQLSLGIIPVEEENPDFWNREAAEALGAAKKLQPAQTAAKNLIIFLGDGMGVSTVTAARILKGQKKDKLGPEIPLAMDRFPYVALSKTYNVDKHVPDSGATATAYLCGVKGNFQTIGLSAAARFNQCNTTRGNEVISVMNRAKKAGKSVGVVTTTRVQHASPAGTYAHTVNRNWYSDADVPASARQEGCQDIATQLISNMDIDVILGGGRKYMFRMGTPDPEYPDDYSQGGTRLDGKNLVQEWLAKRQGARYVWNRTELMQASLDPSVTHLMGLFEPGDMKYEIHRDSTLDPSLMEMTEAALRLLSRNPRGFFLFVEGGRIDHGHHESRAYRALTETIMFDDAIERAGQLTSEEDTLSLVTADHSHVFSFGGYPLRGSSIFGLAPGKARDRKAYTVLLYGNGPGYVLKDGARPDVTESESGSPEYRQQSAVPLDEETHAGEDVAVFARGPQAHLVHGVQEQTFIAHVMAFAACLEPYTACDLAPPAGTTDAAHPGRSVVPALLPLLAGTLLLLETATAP
Cav3 T inh = Cav3.2 calcium influx blockers – cell-based, Fluo-4 calcium fluorescence, FDSS, MLSMR library, primary screen | AID 449739, 2010 | B-score at 10 µM | Cav3.2-expressing cells; active compounds read low | actives 4% (n = 100,000);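 active = single-dose well whose peak fluorescence ratio is a statistical outlier from its plate by either plate-standardised score or position-corrected B-score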
M1 agonist = M1 muscarinic receptor agonists, primary screen, CHO-M1 cells, Fluo-4 calcium, agonist mode; actives 3% (n = 64,000); AID 626, 2007; B-score at 10 µM; Fluo-4 calcium fluorescence; active compounds read high; Muscarinic acetylcholine receptor M1;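 active = fluorescence rise, raw or as B-score row- and column-corrected plate score, outside the 99.7% band of its plate's samples, either direction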
M1 antagonist = antagonists of rat M1 muscarinic receptor | actives 3.4% (n = 64,000) | B-score at 10 µM | AID 628, 2007 | CHO-M1 cells, Fluo-4 calcium, ACh EC80 antagonist mode; active compounds read low;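 active = calcium fluorescence response, raw or row-and-column corrected B-score, differing from the plate sample mean either way at a set confidence level, mostly lower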
Starred values were filed as active, the others as inactive; / = no result given.

SMILES | PLAP activator | Cav3 T inh | M1 agonist | M1 antagonist
O=C(CN1CCC(C(O)(c2ccccc2)c2ccccc2)CC1)Nc1cc(Cl)ccc1Cl | 1.2 | -0.12 | / | /
CC(C)Oc1ccc(-c2nn(-c3ccccc3)cc2/C=c2\sc3ncnn3c2=O)cc1 | 1.7 | / | 33* | -0.8
Cc1ccnc(NC(=O)CCC(=O)N(CC(=O)NC2CCCCC2)c2cccc(C)c2C)c1 | 1.1 | -6.4* | -0.72 | -0.077
COc1ccc(CC(=O)NNC(=S)Nc2ccc(Br)cc2)cc1 | 1.2 | -2.1 | / | /
CCC(=O)Nc1c(C#N)c2nc3ccccc3nc2n1-c1ccc(C)cc1 | / | / | 4.3* | 0.42
CC1(c2nnc(-c3ccc(F)cc3)o2)CC(c2ccccc2)=NO1 (centres undefined) | / | -0.8 | / | /
COc1cccc(Cn2cnc3c(NS(=O)(=O)c4ccc(Cl)cc4Cl)c(C)c(C)cc32)c1 | 1.3 | -3.5* | / | /
CS(=O)(=O)N(CC(=O)NCc1ccc2c(c1)OCO2)Cc1ccc(Cl)cc1 | 1.5 | -2.7 | -0.23 | -0.7
CCN(CC)c1ccc(-c2nc3cnccn3c2NC2CCCC2)cc1 | 1.3 | -6.2* | / | /
O=S1(=O)C=C(Sc2nnc(-c3ccccc3)o2)c2ccccc21 | 1.1 | / | -0.23 | 0.36
CCOC(=O)CSc1nc2ccccc2c(=O)n1Cc1ccco1 | 1 | -1.4 | -0.3 | -2.9
O=c1cc(CO)oc(CN2CCN(c3ccccc3)CC2)c1O | 1 | 0.032 | 0.58 | 0.32
Cc1c(NC(=O)C2C3C=CC(C3)C2C(=O)O)c(=O)n(-c2ccccc2)n1C (centres undefined) | 1.2 | 0.72 | / | /
Fc1ccc(/C=C2\CCCC3=C2Nc2ncnn2C3c2ccc(F)cc2)cc1 (centres undefined) | 1.1 | 0.031 | / | /
CCC(C(=O)NC(C)(C)C)N(C(=O)Cn1nnc(-c2ccccc2F)n1)c1cccc2c1CCCC2 (centres undefined) | 1.1 | -2.1 | / | /
O=C(NC(=S)Nc1cccc(Cl)c1N1CCCC1)c1ccc(-c2cccc([N+](=O)[O-])c2)o1 | 1.2 | -0.51 | / | /
CCCCC1=CC2=CC(=O)C(C)(OC(=O)CC)C(=O)C2=CN1CCN1CCOCC1 (centres undefined) | / | 0.35 | / | /
c1ccc(-c2n[nH]c(-c3ccccc3)c2-c2nc3ccccc3[nH]2)cc1 | 1.8 | -5.2* | / | /
COC(=O)c1ccc(CN2[C@H](C(=O)OC)C[C@@]3(O)[C@@H](O)[C@@H](O)[C@@H](O)C[C@@H]23)cc1 | / | 0.78 | / | /
CC#CCN1c2ccccc2[C@]23C[C@@H](C(=O)OC)N=C2NC(C(=O)OC)=C(C(=O)OC)[C@H]13 | / | 1.8 | / | /
CC(Oc1ccccc1)C(=O)Nc1cccc(-c2nc3ccccc3[nH]2)c1 (centres undefined) | 0.9 | -4.6* | / | /
Cc1cccc2c1N1C(=O)c3c(C(=O)O)cccc3C1CC2C (centres undefined) | / | 0.085 | / | /
CCOC(=O)C(NCc1ccccc1OC)(NC(C)=O)C(F)(F)F (centres undefined) | 1.1 | 0.015 | -0.18 | -0.0061
CCC(c1nnnn1CCOC)N1CCN(c2cccc(C(F)(F)F)c2)CC1 (centres undefined) | 1.7 | -0.018 | 0.4 | 1.1
COc1ccc2nc(Nc3nc(CSc4nnnn4-c4ccccc4)cc(=O)[nH]3)nc(C)c2c1 | 2.2* | -0.51 | / | /
SMILES | PLAP activator | Cav3 T inh | M1 agonist | M1 antagonist
CC(C)CCNC(=O)CN(C(=O)Cn1nnc(-c2ccccc2F)n1)c1cccc2c1CCCC2 | 2.6* | -8* | / | /
CCN1C(=S)SC(=O)C1=C1C=C(C)N(CCO)C(C)=C1 | 0.7 | -0.95 | -0.0025 | 1.8
O=C(CNCCC1=CCCCC1)Nc1ccc(N2CCCCCC2)cc1 | 1.5 | -5.1* | / | /
COc1ccc(S(=O)(=O)N(CC(=O)N/N=C/c2cccs2)c2cc(C)cc(C)c2)cc1OC | 1.4 | -0.92 | / | /
Cn1c(CSc2ncccn2)nnc1SCC(=O)N1CCCc2ccccc21 | 1.2 | / | 0.021 | -0.72
COc1ccc(/C(C)=N/NC(=O)c2nc(C)cc(C)n2)cc1 | 2* | 0.84 | / | /
CC1(C)CC(=O)C2=C(C1)OC1=C(C(=O)CC(C)(C)C1)C2c1ccc(O)cc1O | 1.3 | -4.7* | 158* | -0.025
C#CCn1c(S(=O)(=O)Cc2ccc(C)cc2)nc(-c2ccccc2)c1-c1ccccc1 | 1 | -7.8* | / | /
CCNC(=S)NNC(=O)c1cc(CC(C)C)nc2ccccc12 | 2.3* | 0.1 | / | /
CCCCN(CCCC)S(=O)(=O)c1ccc(N2CCCC2=O)c([N+](=O)[O-])c1 | / | -1.5 | / | /
CCN(CC)C(=O)Cn1cnc2sc(C(=O)Nc3cc(OC)c(OC)c(OC)c3)c(C)c2c1=O | 1.6 | -0.32 | / | /
O=[N+]([O-])c1ccc(Oc2cccc(F)c2)c2ccncc12 | 0.9 | -0.12 | / | /
CCC(C)C(NC(=O)OCc1ccccc1)C(=O)OCN1C(=O)c2ccccc2C1=O (centres undefined) | 1.1 | -5.1* | / | /
Cc1ccc(C(C)C)c(OCC(=O)c2c(O)c3ccccc3oc2=O)c1 | / | -7.6* | / | /
COc1ccc(OCCCC(=O)NCC(C)C)cc1 | 1.2 | 0.65 | / | /
O=S(=O)(N/N=C1/CCCc2ccccc21)c1ccc(Br)cc1 | / | -4.2* | / | /
CC(=O)N(C(C)=O)C1=C(C#N)C2(CCCCC2)Cc2ccccc21 | 1.1 | -6.3* | / | /
COc1ccc(Br)cc1/C=N/NC(=O)CNC(=O)/C=C/c1ccccc1 | 1 | -7.6* | / | /
N=c1c(C(=O)NCc2ccco2)cc2c(=O)n3ccccc3nc2n1CC1CCCO1 (centres undefined) | / | -3.1 | / | /
O=C(OCc1ccccc1)c1cccc(-c2nnn(Cc3ccccc3)n2)c1 | 0.5 | -4.1* | / | /
CCOC(=O)c1ccccc1NC(=O)CSc1nnc(Cc2cccn2C)n1-c1ccc(F)cc1 | 1 | -5.5* | 0.77 | 1.3
O=C(NNC(=S)NC(=O)c1cccnc1)c1ccc(Cl)cc1 | 1.9 | -2.7 | / | /
O=C(NCCC1=CCCCC1)C1CCN(C(=O)Nc2ccccc2)CC1 | 1 | 1.4 | 0.11 | 0.98
CCOC(=O)c1cnn(-c2sc(C(=O)OCC)c(C)c2C(=O)OCC)c1N | / | -3.3* | -3.4* | -0.29
Cc1ccc(-n2nnnc2SCC(=O)NNC(=O)c2ccco2)c(C)c1 | 2* | 0.18 | / | /
SMILES | PLAP activator | Cav3 T inh | M1 agonist | M1 antagonist
CCOC(=O)C1CCN(C(=O)c2oc3ccc(S(=O)(=O)N4CC(C)CC(C)C4)cc3c2C)CC1 (centres undefined) | 1.5 | -5.9* | 0.68 | -1.3
COC(=O)C1=C(C)N(CCCCCC(=O)O)C(=O)NC1c1ccccc1 (centres undefined) | / | 0.34 | / | /
CC(C)(C)C(=O)/C=C(\N)c1ccncc1 | 0.9 | 0.08 | -0.21 | -0.65
Cc1nnc2ccc(N3CCN(C(=O)c4ccccc4)CC3)nn12 | 0.9 | 0.87 | -0.69 | -0.96
CC(C)C(c1nnnn1Cc1ccco1)N1CCN(c2cccc(Cl)c2)CC1 (centres undefined) | 1.3 | -3.8* | -0.27 | -0.013
CNS(=O)(=O)c1cccc(C(=O)OC2CCCCC2=O)c1 (centres undefined) | 1.1 | 0.12 | -0.32 | 0.48
CC(=O)N1CCN=C1SCc1ccc(Cl)cc1 | 1.1 | 0.22 | -0.22 | -0.35
Cc1cc(C)cc(NC(=O)C2(c3ccccc3)CC2(Cl)Cl)c1 (centres undefined) | 1.1 | -6.1* | / | /
CCCCCOc1ccc(CSc2ncn[nH]2)cc1 | / | -1.2 | / | /
Cc1cccc2cc(CN(Cc3ccco3)C(=O)NC3CCCCC3)c(=O)[nH]c12 | 1.3 | -2.6 | 0.57 | -1.4
